Reference: PubChem BioAssay (NCI)
This is part of a sample that, as a whole, favours compounds with a hit. Of some 79,000 tested, about 15% had one in any assay. Values without a mark were called inactive. Activity calls are given as the source filed them. Cut-off read from the data, not from the text of the source: active = growth inhibition above about 70%; inactive = the rest.

Test: NCI Yeast Anticancer Drug Screen. Data for the cln2 rad14 strain (AID 165);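 note: 0% = growth equal to vehicle treated cultures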
Details: S. cerevisiae cln2 rad14 strain, hits give high values
Method: Growth inhibition of yeast strains with defined genetic alterations is measured as a screen for potential anti-cancer activity. Selected strains with alterations in DNA damage repair or cell cycle control were exposed to compounds and growth inhibition was measured relative to vehicle treated controls. The strain used in this assay is cln2 rad14

[1] = at 5.0 µM (retest, dose inferred, filed as 0.5)
[2] = at 50.0 µM (retest, dose inferred, filed as 5.0)

| Compound | growth inhibition [1] [%] | growth inhibition [2] | growth inhibition (at 50.0 µM) |
| --- | --- | --- | --- |
| c1ccc2nc3c(nc2c1)sc1ccccc13 | -29 | 15% | 36% |
| CC1=NN(C(=O)CC(=O)NC(=O)/C=C\c2ccccc2)C(=O)C1N=Nc1ccc([N+](=O)[O-])cc1 (configuration not stated) | 43 | 49% | 51.2% |
| CCCCCCCCCCCCCCCCCCNc1nc(=O)n(C2CC(OP(=O)(O)OCC3OC(n4cc(F)c(=O)[nH]c4=O)CC3O)C(CO)O2)cc1F (configuration not stated) | 7 | 68% | 86.3% (active) |
| COc1c2c(c3c(c1CCC(=O)O)OC(C)(C)C=C3)OC(C)(C)C=C2 | 43 | 82% (active) | 91.2% (active) |
| CC(=O)O[C@H]1CC[C@@]2(C)C(=CC[C@@H]3C2CC[C@]2(C)C(=O)NC(=O)CC32)C1 (some centres not stated) | -6 | 13% | 29.5% |
| CC(=O)NC(c1nc2cc(C)c(C)cc2[nH]1)c1nc2cc(C)c(C)cc2[nH]1 | 51 | 92% (active) | 42.8% |
| C/C(=N/NC(=S)Nc1ccccc1C)c1ccccn1 | 12 | 14% | 87.5% (active) |
| CCS(=O)(=O)Nc1ccc(Nc2c3ccccc3nc3ccccc23)c(OC)c1 | 43 | 84% (active) | 53.4% |
| Cc1cccc(/C=N/NC(=S)NC2CCCCC2)n1 | -24 | 20% | 40.6% |
| O=C1C(=O)c2cccc([N+](=O)[O-])c2-c2ccccc21 | 1 | 98% (active) | 97.8% (active) |
| CC(C)OP(=O)(OC(C)C)C(=NCCO)NNc1ccc([N+](=O)[O-])cc1 | 25 | 48% | 9.95% |
| CCOC(=S)SSSC(=S)OCC | 1 | 92% (active) | -2.7% |
| CSc1nc(-c2ccccc2)nc(=[N+]2CCOCC2)s1 | 14 | 14% | 64.1% |
| Nc1cc2c(cc1N)-c1ccccc1C2=O | -10 | 15% | -0.1% |
